Compound activity (PubChem)
CSC inhib: blocks cancer stem cells | cancer stem cell-like cells viability, luminescence | inhibition, % at 7.5 µM | 1.1% of 300,000 active; in the data active means inhibition above about 75%; tested in HMLE shEcad cells
PAX8 inh HTS: inhibitors of PAX8 transcriptional activity in RMG-I cells | inhibition, % at 12.6 µM | RMG-I TPO-luciferase reporter, SteadyGlo, 24 h | 1.2% of 360,000 active;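 active means mean replicate inhibition at least 60% with every replicate also reaching 60%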;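 further: luciferase light reporting Pax8 driven TPO promoter activity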
Mdm2-MdmX inh: human Mdm2/MdmX binding inhibition. SaOS-2 split-luciferase Mdm2/MdmX complementation, luminescence. inhibition, % at 8 µM. 3% of 330,000 active;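 active means inhibition of at least 50% at 8 µM in the primary screen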
Shn3 3UTR inh: reduces Shn3 3'UTR luciferase signal in osteoblasts; inhibition, % at 12.5 µM; 0.52% of 360,000 active; AID 588674; Clone20 osteoblast Shn3 3'UTR firefly luciferase, 24 h;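 active means mean inhibition of at least 75% with every replicate also reaching 75%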
Gli-Sufu antag: blocks Gli-Sufu signaling in a luciferase reporter. Sufu-KO-LIGHT fibroblasts, Gli luciferase reporter luminescence. inhibition, % at 5 µM. 0.74% of 340,000 active. AID 588413;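 active means inhibition above about 55%, limit read from the data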
Beta cell apopt: beta cell apoptosis inhibition; INS-1E cytokine-induced death, ATP luminescence, 48 h; percent of positive-control rescue, neutral wells zero; protection from apoptosis, % (concentration not given with the values); AID 435005; 0.8% of 300,000 active;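 active means Every replicate reaches about 75%, or at least half do and their mean reaches it too, limit read from the data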;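 further: higher means more ATP so stronger rescue from cytokine killing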
Mdm2-MdmX conf: human Mdm2/MdmX binding inhibition, confirmed; shares compounds with Mdm2-MdmX inh; luminescent assay; inhibition, % at 8 µM; 55% of 10,000 active; in the data active means inhibition above about 40%
FLuc counter: counter-screen for Mdm2/MdmX inhibitors: full-length luciferase | AID 504607 | 77% of 6,200 active | shares compounds with Mdm2-MdmX inh | inhibition, % at 8 µM | SaOS-2 full-length luciferase counterscreen, luminescence;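 active means mean inhibition at 8 µM reaching about 37%, which flags the compound as non-specific, limit read from the data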;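 further: p53-null SaOS-2 cells with luciferase driven by a doxycycline-inducible promoter; compound on cells about two nights before reading with doxycycline added after day one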
Hits are given with their value; 0 = inactive; - = not tested or not shown. Most compounds without a hit are left out; they make up all but 4% or so of the library.

SMILES	CSC inhib	PAX8 inh HTS	Mdm2-MdmX inh	Shn3 3UTR inh	Gli-Sufu antag	Beta cell apopt	Mdm2-MdmX conf	FLuc counter
CCCOc1ccc(C(=O)NNC(=S)NC(=O)c2ccccc2)cc1	0	0	0	0	0	0	-	-
COCC(=O)Nc1ncc(S(=O)(=O)c2ccc([N+](=O)[O-])cc2)s1	0	0	0	0	0	0	-	-
C#CCOCCOCCOCCNc1nc(N2CCN(C(=O)CCCCCCCCCCNC(=O)Cn3cc(C[C@@H](C)O)nn3)CC2)nc(N2CCN(C(=O)CCCCCCCCCCNC(=O)[C@@H]([C@H](C)O)n3cc(C)nn3)CC2)n1	158	-	54	0	0	0	0	-
Cc1ccc2cc(C#N)c(SCc3nnc(-c4ccccc4[N+](=O)[O-])o3)nc2c1	0	0	87	0	0	0	79	72
COc1ccc(CN(C)C(=O)c2cc(-c3ccccc3)nc3ccc(C)cc23)c(OC)c1OC	0	0	65	0	0	0	0	-
Cc1ccccc1OCC(O)Cn1c(NCc2ccccc2)nc2c1c(=O)[nH]c(=O)n2C (stereo not given)	-	0	0	0	0	0	-	-
Cc1ccc(/C=N/Nc2ccnc3cc(Cl)ccc23)c(C)c1	-	0	100.3	0	60.1	101.3	0	-
C[C@@H]1CN([C@@H](C)CO)S(=O)(=O)c2ccc(C#CC3CCCC3)cc2O[C@@H]1CN(C)Cc1cccnc1	-	0	-	-	-	-	-	-
O=C(Nc1ccc(F)c(Cl)c1)C1CCN(c2ncnc3c2nc2n3CCCCC2)CC1	0	0	0	0	0	0	-	-
CCc1cccc(NC(=O)C2CCN(c3ncnc4sc(C)c(C)c34)CC2)c1	0	0	0	0	0	0	-	-
O=c1cc(O)c2sc(Nc3ccc(F)cc3)nc2[nH]1	0	0	66	0	0	-	48	42
CC(NC(=O)Cn1c(NCCO)nc2ccccc21)C1CC2CCC1C2 (stereo not given)	0	0	0	0	0	0	-	-
COc1cc(C(=O)NC2CCCc3ccccc32)cc(OC)c1OC (stereo not given)	0	0	0	0	0	0	-	-
Cc1cccc([C@@H]2[C@@H]3C(=O)N(Cc4ccccc4)C(=O)[C@@H]3[C@]3(Cc4ccccc4)C(=O)N(c4ccc(C(F)(F)F)cc4)C(=O)N23)c1	0	0	99	0	0	0	100	49
Cc1ccc2nc(-c3ccccc3)nc(SC(C)C(=O)NCc3cccs3)c2c1 (stereo not given)	0	-	63	-	-	0	0	-
O=c1cc(-c2c(F)c(F)c(F)c(F)c2F)oc2c(F)c(F)c(F)c(F)c12	101	-	100	-	-	107	99	0
COc1ccccc1NC(=O)Cn1nnc(-c2ccccc2NC(=O)c2cnccn2)n1	0	0	52	0	0	0	0	-
COc1ccc(-c2c[n+]3c(n2-c2ccc(C)cc2)CCCCC3)cc1	0	99	62	-	79	127	40	49
Cc1cccc(C)c1NS(=O)(=O)c1ccc(NC(=O)c2ccc(Cl)c([N+](=O)[O-])c2)cc1	103	0	98	0	0	0	69	59
CSc1nc2c(c(=O)[nH]c(=O)n2C)n1Cc1ccc(Cl)cc1	0	0	0	0	0	0	-	-
O=C(C[C@H]1C[C@@H]2c3cc(NC(=O)Nc4ccc(C(F)(F)F)cc4)ccc3O[C@@H]2[C@H](CO)O1)NCc1ccccn1	-	0	-	-	-	-	-	-
CCc1cc2c(=O)c(-c3ccc4c(c3)OCCO4)coc2cc1OC(=O)c1ccco1	0	0	0	0	0	-	-	-
OCCNc1ncnc2c1c(-c1ccccc1)c(-c1ccccc1)n2Cc1ccco1	0	0	0	0	0	0	-	-
Cc1ccc2sc(NNC(=O)c3cc(-c4cccs4)nc4ccccc34)nc2c1C	0	0	-	-	-	-	-	-
CC(C)N(C(=O)[C@H]1C[C@H](CC(=O)NCCCN(C)C)C(=O)N2CCc3c([nH]c4cc(-c5ccco5)ccc34)[C@]12C)C(C)C	-	0	63.3	0	0	-	0	-
Clc1ccc(C(c2nnnn2C2CCCC2)N2CCN(Cc3ccncc3)CC2)cc1 (stereo not given)	0	-	0	0	0	0	-	-
COc1ccccc1NC(=O)c1ccc(CS(=O)(=O)c2ccc(C)cc2)cc1	0	0	0	0	0	0	-	-
CCOC(=O)c1c(C)n(C)c2ccc(O)c(CN(C)C)c12	0	-	0	0	0	0	-	-
C[C@H](CO)N1C[C@H](C)[C@H](CN(C)Cc2ccc3c(c2)OCO3)Oc2ccc(NC(=O)Cc3ccccc3)cc2CC1=O	-	0	-	-	-	-	-	-
